Test results from PubChem BioAssay AID588492 (Sanford-Burnham Center for Chemical Genomics, 2011).
The whole screen tested about 360,000 compounds, of which about 2,300 (0.64%) were called active. The sample as a whole holds a higher share of actives than the screen did. Values without a mark were called inactive.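 Rule for the calls: active = compounds giving at least 50% protection of heart cells from peroxide-induced death in the single-dose screen, raw or plate-pattern-corrected value; inactive = the rest.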

Test: H9c2 cardiomyocyte survival under peroxide injury – uHTS, H9c2 cells, ATPLite luminescence, primary screen (AID 588492);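 note: 0% = DMSO wells with peroxide and 100% = DMSO wells without peroxide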
Conditions: H9c2 cardiomyocytes, 2 h, at 20 µM, active compounds read high

SMILES | protection from H2O2 cell death
CCCCCn1c(=O)c(C(=O)NCc2ccccn2)c(O)c2ccccc21 | 53.7% (active)
O=C(NC(c1ccc(Cl)cc1)P(=O)(Oc1ccccc1)Oc1ccccc1)OCc1ccccc1 (stereo not given) | 7.3%
CCCCn1c(=O)c(C(=O)Nc2ccccc2Cl)c(O)c2ccccc21 | 28.7%
O=C1N=c2ccccc2=C/C1=C\c1c(O)[nH]c(=S)[nH]c1=O | 51.8% (active)
O=C(CCNS(=O)(=O)c1ccccc1)Nc1ccc(Cl)cc1C(=O)c1ccccc1 | -9.8%
COc1ccccc1N=Nc1c(O)[nH]c(=S)[nH]c1=O | -6.6%
CCCCCn1c(=O)c(C(=O)NCc2ccccc2)c(O)c2ccccc21 | 46.9%
Fc1ccc(C2N3CCCN23)cc1 (stereo not given) | 1.5%
C=CC12CN(C)[C@@H]3C4CO[C@H](C[C@H]41)[C@]1(C(=O)Nc4ccccc41)[C@@H]32 (stereo not given in full) | 3.5%
Cc1cccc(OP(=O)(Oc2cccc(C)c2)OC(c2ccccc2)C(F)(F)F)c1 (stereo not given) | -8.9%
CC1C(=O)OC2CCN3CC=C(COC(=O)C(C)(O)C1(C)O)C23 (stereo not given) | 1.6%
CCN1C(=O)C(=Cc2c(C)n(CC(=O)NCC3CCCO3)c3ccccc23)C(=O)N(CC)C1=S (stereo not given) | -2.5%
O=c1[nH]c(O)c(C=Nc2cc(F)cc(F)c2)c(=O)[nH]1 | 6.4%
NC(=O)Cn1cc(C(=O)c2ccccc2F)c2ccccc21 | 8.7%
CCn1cc(CN2CCCC(C(=O)c3cccc(C(F)(F)F)c3)C2)cn1 (stereo not given) | -6.7%
CCN1CCN(C(=O)Cc2coc3cc(C)cc(C)c23)CC1 | 5.6%
CCN1CCN(c2nc3c(c(=O)[nH]2)CCC3)CC1 | 63% (active)
Cc1ccc2c(c1)=C/C(=C\c1c(O)[nH]c(=O)[nH]c1=O)C(=O)N=2 | 60.8% (active)
COC(=O)C1=C(c2c(C)noc2C)C[C@@H]2CC[C@H]1N2C(=O)NCc1ccc2c(c1)OCO2 | -2.4%
Nc1ccc([N+](=O)[O-])cc1 | -1.6%
